# Experimental data as given in the supplement of paper PMC10849652.
# Targets with a hit are over-represented here; the source holds about 7,900 in all. About 0.6% of all pairs of compound and target were hits.
# Compound: CC1=C(C2=C(C=C1)C(=O)C3=CC=CC=C3N2CCCN)C
# Assay: log2 fold change, soluble protein after heating vs DMSO (PISA); higher = thermal stabilisation; K562 cells, 10 uM, 30 min; active = over 0.2 and 3.5 SD of the protein, either way, in both replicates (recomputed)
# In short: (§1)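 Soluble protein was quantified by TMTpro 16plex LC-MS/MS after channel sums were equalised. It was obtained as the supernatant after 21,000xg for 90 min from pooled aliquots of K562 cells (2×10^6 cells/mL, 10 μM compound, 30 min) heated for 3 min across 48°C-58°C and extracted in PBS with 0.5% NP-40 at 4°C. Thermal stability values are relative to control samples and come from duplicates. They are given as log2 fold changes.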
# Sequence of UniProt Q9BU23 (Q9BU23 whole entry, looked up): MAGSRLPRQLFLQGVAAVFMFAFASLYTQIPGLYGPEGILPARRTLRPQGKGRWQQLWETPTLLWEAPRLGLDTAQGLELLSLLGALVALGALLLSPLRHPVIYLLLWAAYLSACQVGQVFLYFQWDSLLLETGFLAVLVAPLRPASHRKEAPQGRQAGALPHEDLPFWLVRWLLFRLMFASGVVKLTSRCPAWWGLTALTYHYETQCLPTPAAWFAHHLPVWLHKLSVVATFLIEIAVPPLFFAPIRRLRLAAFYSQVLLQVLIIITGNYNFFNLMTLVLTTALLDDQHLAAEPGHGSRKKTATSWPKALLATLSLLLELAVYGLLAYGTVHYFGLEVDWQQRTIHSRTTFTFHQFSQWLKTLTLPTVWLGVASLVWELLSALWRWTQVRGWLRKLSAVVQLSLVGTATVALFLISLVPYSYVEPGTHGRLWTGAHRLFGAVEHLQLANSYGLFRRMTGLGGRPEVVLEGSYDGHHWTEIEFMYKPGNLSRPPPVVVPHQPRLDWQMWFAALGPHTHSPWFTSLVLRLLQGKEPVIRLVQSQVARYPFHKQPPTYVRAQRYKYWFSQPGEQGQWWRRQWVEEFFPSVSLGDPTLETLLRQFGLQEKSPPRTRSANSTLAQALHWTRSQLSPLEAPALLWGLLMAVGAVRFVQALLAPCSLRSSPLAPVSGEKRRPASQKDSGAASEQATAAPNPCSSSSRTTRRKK
# Sequence of UniProt Q8IWB1 (Q8IWB1 whole entry, looked up): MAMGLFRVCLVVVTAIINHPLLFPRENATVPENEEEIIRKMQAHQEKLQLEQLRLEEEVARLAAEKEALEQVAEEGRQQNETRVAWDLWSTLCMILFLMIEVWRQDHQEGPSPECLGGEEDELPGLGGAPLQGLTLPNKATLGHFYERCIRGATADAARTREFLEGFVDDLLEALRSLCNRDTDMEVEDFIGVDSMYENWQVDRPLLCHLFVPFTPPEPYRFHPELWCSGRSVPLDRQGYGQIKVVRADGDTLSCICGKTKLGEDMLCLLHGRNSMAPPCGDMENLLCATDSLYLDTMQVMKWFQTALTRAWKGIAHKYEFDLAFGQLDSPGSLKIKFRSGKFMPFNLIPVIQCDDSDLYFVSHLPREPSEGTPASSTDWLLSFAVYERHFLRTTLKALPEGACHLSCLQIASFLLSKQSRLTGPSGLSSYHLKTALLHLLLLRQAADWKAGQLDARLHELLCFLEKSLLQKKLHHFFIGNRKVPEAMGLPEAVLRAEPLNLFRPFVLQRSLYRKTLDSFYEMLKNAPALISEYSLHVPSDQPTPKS
# Sequence of UniProt Q96AQ8 (Q96AQ8 whole entry, looked up): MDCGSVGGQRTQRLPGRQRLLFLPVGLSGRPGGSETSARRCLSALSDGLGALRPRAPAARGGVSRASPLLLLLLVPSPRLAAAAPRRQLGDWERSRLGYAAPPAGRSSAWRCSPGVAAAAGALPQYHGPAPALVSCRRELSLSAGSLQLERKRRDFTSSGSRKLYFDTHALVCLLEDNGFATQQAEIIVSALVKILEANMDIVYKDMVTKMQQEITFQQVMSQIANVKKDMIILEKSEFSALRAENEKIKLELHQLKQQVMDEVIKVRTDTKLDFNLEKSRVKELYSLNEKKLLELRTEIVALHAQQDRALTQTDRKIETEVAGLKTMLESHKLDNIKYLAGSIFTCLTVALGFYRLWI
# Sequence of UniProt Q9NYL2 (Q9NYL2 whole entry, looked up): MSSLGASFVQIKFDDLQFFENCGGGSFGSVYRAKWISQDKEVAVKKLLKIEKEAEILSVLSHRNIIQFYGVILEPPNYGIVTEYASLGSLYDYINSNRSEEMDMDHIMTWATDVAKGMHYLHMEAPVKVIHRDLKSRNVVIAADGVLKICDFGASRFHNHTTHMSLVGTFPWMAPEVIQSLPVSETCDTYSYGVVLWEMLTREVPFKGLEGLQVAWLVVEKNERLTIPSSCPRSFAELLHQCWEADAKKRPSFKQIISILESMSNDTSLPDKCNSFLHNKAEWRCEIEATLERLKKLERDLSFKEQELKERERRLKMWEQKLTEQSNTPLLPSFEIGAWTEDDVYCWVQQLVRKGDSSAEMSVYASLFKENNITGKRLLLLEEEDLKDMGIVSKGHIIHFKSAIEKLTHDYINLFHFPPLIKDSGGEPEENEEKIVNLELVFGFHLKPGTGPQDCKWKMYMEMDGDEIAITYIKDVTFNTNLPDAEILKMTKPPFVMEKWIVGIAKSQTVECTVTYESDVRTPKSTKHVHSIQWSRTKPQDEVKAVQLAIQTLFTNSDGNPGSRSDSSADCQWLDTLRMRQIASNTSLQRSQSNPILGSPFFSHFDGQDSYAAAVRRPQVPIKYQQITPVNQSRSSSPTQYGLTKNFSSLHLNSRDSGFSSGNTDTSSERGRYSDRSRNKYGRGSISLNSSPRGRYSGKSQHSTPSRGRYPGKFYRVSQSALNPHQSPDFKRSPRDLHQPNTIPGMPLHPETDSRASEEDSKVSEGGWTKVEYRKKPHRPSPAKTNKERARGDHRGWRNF
# Sequence of UniProt Q02750 (Q02750 whole entry, looked up): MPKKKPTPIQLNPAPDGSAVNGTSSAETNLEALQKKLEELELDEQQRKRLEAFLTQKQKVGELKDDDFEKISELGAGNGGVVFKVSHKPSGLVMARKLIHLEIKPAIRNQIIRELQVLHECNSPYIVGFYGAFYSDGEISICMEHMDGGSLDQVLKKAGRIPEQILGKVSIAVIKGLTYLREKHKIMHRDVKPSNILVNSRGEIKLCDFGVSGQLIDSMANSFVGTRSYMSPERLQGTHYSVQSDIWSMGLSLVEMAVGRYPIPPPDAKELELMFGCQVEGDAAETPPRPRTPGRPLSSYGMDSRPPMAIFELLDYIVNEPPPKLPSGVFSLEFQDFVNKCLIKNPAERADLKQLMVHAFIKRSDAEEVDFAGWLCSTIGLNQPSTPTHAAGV
# Sequence of UniProt Q8WWC4 (Q8WWC4 whole entry, looked up): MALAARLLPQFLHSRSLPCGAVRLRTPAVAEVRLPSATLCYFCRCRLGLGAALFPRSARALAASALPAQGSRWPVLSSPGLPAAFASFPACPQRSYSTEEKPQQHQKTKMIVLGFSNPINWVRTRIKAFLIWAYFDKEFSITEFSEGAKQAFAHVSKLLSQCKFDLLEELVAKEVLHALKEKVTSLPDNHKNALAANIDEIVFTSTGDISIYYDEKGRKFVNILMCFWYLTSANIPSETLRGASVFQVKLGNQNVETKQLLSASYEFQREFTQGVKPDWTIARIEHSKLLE
# Sequence of UniProt P01130 (P01130 whole entry, looked up): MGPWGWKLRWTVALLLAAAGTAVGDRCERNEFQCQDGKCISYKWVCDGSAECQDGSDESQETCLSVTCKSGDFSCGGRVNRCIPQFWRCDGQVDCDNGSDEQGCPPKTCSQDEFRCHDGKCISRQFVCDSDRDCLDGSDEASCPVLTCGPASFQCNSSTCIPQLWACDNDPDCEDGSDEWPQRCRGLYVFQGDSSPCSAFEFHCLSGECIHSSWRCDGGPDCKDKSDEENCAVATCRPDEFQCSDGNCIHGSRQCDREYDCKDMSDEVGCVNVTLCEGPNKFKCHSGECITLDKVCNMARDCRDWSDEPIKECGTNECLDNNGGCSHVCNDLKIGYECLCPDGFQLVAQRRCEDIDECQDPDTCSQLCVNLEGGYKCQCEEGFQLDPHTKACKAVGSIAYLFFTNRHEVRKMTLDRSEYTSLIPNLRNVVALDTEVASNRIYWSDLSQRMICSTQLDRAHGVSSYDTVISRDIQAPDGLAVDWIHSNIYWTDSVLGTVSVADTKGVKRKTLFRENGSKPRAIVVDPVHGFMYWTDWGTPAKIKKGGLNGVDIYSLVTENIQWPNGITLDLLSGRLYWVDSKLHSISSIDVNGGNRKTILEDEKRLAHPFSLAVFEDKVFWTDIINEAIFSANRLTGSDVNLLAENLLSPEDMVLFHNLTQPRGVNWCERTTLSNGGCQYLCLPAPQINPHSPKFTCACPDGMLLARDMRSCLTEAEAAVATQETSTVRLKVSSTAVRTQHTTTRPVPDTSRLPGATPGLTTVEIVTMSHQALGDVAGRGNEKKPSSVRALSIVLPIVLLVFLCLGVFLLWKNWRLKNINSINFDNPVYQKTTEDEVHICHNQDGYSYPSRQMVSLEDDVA
# Sequence of UniProt Q96GA3 (Q96GA3 whole entry, looked up): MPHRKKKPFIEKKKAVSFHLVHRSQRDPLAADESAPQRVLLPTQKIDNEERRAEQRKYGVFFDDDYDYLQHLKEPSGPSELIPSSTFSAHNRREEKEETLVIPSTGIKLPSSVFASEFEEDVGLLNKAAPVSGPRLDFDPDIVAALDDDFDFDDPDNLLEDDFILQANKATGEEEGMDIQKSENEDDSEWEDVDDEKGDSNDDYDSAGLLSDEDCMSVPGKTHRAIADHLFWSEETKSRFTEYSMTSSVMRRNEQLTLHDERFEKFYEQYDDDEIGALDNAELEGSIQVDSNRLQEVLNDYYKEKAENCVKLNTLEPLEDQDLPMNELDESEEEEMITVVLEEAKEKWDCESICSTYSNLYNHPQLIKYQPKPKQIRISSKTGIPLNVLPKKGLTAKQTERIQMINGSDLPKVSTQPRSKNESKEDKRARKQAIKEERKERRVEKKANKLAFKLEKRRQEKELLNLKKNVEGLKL
# Sequence of UniProt Q96A72 (Q96A72 whole entry, looked up): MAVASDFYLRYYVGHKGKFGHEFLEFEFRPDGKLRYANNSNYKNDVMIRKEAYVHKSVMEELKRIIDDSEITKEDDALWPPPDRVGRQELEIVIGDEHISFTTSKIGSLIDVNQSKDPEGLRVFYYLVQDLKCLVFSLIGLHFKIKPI
# Sequence of UniProt Q8WV07 (Q8WV07 whole entry, looked up): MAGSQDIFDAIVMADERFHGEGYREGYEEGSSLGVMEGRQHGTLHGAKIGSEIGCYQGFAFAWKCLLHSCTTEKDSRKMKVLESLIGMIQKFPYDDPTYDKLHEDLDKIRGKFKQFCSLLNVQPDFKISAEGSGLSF
# Sequence of UniProt Q13257 (Q13257 whole entry, looked up): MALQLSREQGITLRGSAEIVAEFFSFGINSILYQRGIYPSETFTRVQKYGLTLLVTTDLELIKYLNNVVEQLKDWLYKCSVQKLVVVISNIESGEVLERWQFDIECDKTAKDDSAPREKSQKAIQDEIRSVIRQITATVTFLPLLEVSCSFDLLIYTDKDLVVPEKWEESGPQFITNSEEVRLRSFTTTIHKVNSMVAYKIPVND
row,Target,log2 fold change
1,MCUR1 (UniProt Q96AQ8),-0.002 (inactive)
2,ITPRIP (UniProt Q8IWB1),0.022 (inactive)
3,MAP2K1 (UniProt Q02750),0.026 (inactive)
4,LPGAT1 (UniProt Q92604),0.069 (inactive)
5,LMNB1 (UniProt P20700),-0.082 (inactive)
6,LTV1 (UniProt Q96GA3),-0.726 (active)
7,MAIP1 (UniProt Q8WWC4),0.052 (inactive)
8,MIER1 isoform 12 (UniProt Q8N108),-0.122 (inactive)
9,KCT2 (UniProt Q8NC54),-0.035 (inactive)
10,KPNA4 (UniProt O00629),-0.347 (active)
11,MAPK12 (UniProt P53778),-0.025 (inactive)
12,LDLR (UniProt P01130),-0.058 (inactive)
13,LMF2 (UniProt Q9BU23),0.001 (inactive)
14,LTN1 isoform 3 (UniProt O94822),0.093 (inactive)
15,LRPPRC (UniProt P42704),-0.252 (inactive)
16,MAD2L1 (UniProt Q13257),-0.033 (inactive)
17,LARP4B (UniProt Q92615),0.034 (inactive)
18,ILK (UniProt Q13418),0.01 (inactive)
19,LTO1 (UniProt Q8WV07),0.041 (inactive)
20,KIF3A (UniProt Q9Y496),-0.081 (inactive)

row,Target,log2 fold change
1,MAP3K20 (UniProt Q9NYL2),0.027 (inactive)
2,MAGOHB (UniProt Q96A72),0.028 (inactive)
3,MAP3K4 isoform 2 (UniProt Q9Y6R4),0.002 (inactive)
4,LIMA1 isoform 4 (UniProt Q9UHB6),0.049 (inactive)
5,MAGEC2 (UniProt Q9UBF1),-0.318 (active)
6,MAP2K3 isoform 3 (UniProt P46734),-0.032 (inactive)
7,MAGEA9 (UniProt P43362),-0.49 (active)
8,ILVBL (UniProt A1L0T0),0.025 (inactive)
9,MDN1 (UniProt Q9NU22),0.005 (inactive)
10,KIF21A isoform 4 (UniProt Q7Z4S6),0.096 (inactive)
11,LNPK (UniProt Q9C0E8),-0.035 (inactive)
12,LRBA (UniProt P50851),-0.004 (inactive)
13,LEMD3 (UniProt Q9Y2U8),0.101 (inactive)
14,LAMP2 (UniProt P13473),0.066 (inactive)
15,KLHDC4 (UniProt Q8TBB5),0.159 (inactive)
16,LBR (UniProt Q14739),0.188 (inactive)
17,KHDC4 (UniProt Q7Z7F0),0.021 (inactive)
18,MAP4K4 isoform 3 (UniProt O95819),0.073 (inactive)
19,LEMD2 (UniProt Q8NC56),0.131 (inactive)

# Compound: CC1=C(C=C(C=C1)NC(=O)C2=CC(=CC=C2)C(C)(C)C#N)NC3=CC4=C(C=C3)N=CN(C4=O)C
# Assay: as above
# In short: as §1
row,Target,log2 fold change
1,MCUR1 (UniProt Q96AQ8),0 (inactive)
2,ITPRIP (UniProt Q8IWB1),-0.044 (inactive)
3,MAP2K1 (UniProt Q02750),-0.013 (inactive)
4,LPGAT1 (UniProt Q92604),-0.077 (inactive)
5,LMNB1 (UniProt P20700),-0.019 (inactive)
6,LTV1 (UniProt Q96GA3),0.044 (inactive)
7,MAIP1 (UniProt Q8WWC4),-0.022 (inactive)
8,MIER1 isoform 12 (UniProt Q8N108),0.003 (inactive)
9,KCT2 (UniProt Q8NC54),0.104 (inactive)
10,KPNA4 (UniProt O00629),0.016 (inactive)
11,MAPK12 (UniProt P53778),-0.043 (inactive)
12,LDLR (UniProt P01130),-0.063 (inactive)
13,LMF2 (UniProt Q9BU23),0.009 (inactive)
14,LTN1 isoform 3 (UniProt O94822),-0.013 (inactive)
15,LRPPRC (UniProt P42704),0.264 (inactive)
16,MAD2L1 (UniProt Q13257),0.019 (inactive)
17,LARP4B (UniProt Q92615),0.055 (inactive)
18,ILK (UniProt Q13418),-0.179 (inactive)
19,LTO1 (UniProt Q8WV07),0.021 (inactive)
20,KIF3A (UniProt Q9Y496),-0.041 (inactive)

row,Target,log2 fold change
1,MAP3K20 (UniProt Q9NYL2),-0.448 (active)
2,MAGOHB (UniProt Q96A72),-0.002 (inactive)
3,MAP3K4 isoform 2 (UniProt Q9Y6R4),-0.012 (inactive)
4,LIMA1 isoform 4 (UniProt Q9UHB6),-0.082 (inactive)
5,MAGEC2 (UniProt Q9UBF1),0.017 (inactive)
6,MAP2K3 isoform 3 (UniProt P46734),-0.071 (inactive)
7,MAGEA9 (UniProt P43362),-0.033 (inactive)
8,ILVBL (UniProt A1L0T0),-0.021 (inactive)
9,MDN1 (UniProt Q9NU22),-0.023 (inactive)
10,KIF21A isoform 4 (UniProt Q7Z4S6),0.051 (inactive)
11,LNPK (UniProt Q9C0E8),-0.011 (inactive)
12,LRBA (UniProt P50851),-0.011 (inactive)
13,LEMD3 (UniProt Q9Y2U8),-0.066 (inactive)
14,LAMP2 (UniProt P13473),0 (inactive)
15,KLHDC4 (UniProt Q8TBB5),-0.027 (inactive)
16,LBR (UniProt Q14739),0.045 (inactive)
17,KHDC4 (UniProt Q7Z7F0),-0.008 (inactive)
18,MAP4K4 isoform 3 (UniProt O95819),-0.166 (inactive)
19,LEMD2 (UniProt Q8NC56),-0.068 (inactive)
